Experimental findings from PubChem BioAssay (NCATS) are described below.

Values joined by “and” are separate entries in the source; they are usually repeats but may differ in a detail not shown here. Equal values may be shown once. Results filed as inconclusive are left out. Values without a mark were called inactive. Active and inactive are the calls of the source. Calls follow the shape of the dose curve; as a rule, active = well fitted inhibition curve with a large enough effect; inconclusive = small, poorly fitted or top-dose-only effect; inactive = flat fitted curve, though single readings scatter.
% is scaled to controls: 0 for no effect and ±100 for the full control effect; potency is read from the fitted curve at half-maximal effect.

One experiment in a line: Drug repurposing screens with cells derived from glioblastoma tumor samples (AID 1345199). Also: nearly all actives have a fitted effect of over 40% in size. The following applies: GBM patient neurospheres viability, ATP luminescence, 48 h; at 45.9 µM (top of the series); tumour line D. The method in brief: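 Four patient lines of CD133+ GBM neurospheres were screened at several concentrations; hits were retested in those lines plus three slower-growing GBM lines, using 48-hour treatment and ATP-based viability.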
For the compound `CN1[C@@H]2CCC[C@@H]1CC(NC(=O)c1nn(C)c3ccccc13)C2` (stereo partly drawn), the activity, negative = cell killing is 2.65%.

As to `C[N+]1(C)[C@@H]2CC(OC(=O)[C@H](CO)c3ccccc3)C[C@H]1[C@H]1O[C@@H]12` (stereo partly drawn), the activity, negative = cell killing is -20.1%.

As for `Cc1cnc(C(=O)O)c[n+]1[O-]`, the activity, negative = cell killing was -2.04% and 1.27% and -4.74%.

Turning to `Cc1nnc(C(C)C)n1C1C[C@H]2CC[C@@H](C1)N2CC[C@H](NC(=O)C1CCC(F)(F)CC1)c1ccccc1` (stereo partly drawn), the activity, negative = cell killing is -11.6%.

`CCOC(=O)O[C@]1(C(=O)OCCl)CC[C@@H]2[C@H]3CCC4=CC(=O)C=C[C@]4(C)[C@@H]3[C@@H](O)C[C@@]21C`: the activity, negative = cell killing is 8.73%.

For the compound `CC(=O)O[C@]1(C(C)=O)CC[C@H]2[C@@H]3C=C(Cl)C4=CC(=O)[C@@H]5C[C@@H]5[C@]4(C)[C@H]3CC[C@@]21C`, the activity, negative = cell killing is -23%.

Regarding `N#C[C@H]1C[C@H]2C[C@@H]2N1C(=O)[C@@H](N)C12CC3CC(CC(O)(C3)C1)C2`, the activity, negative = cell killing was -16.4%.

As to `CC1(C)O[C@H]2C[C@@H]3[C@H]4CCC5=CC(=O)C=C[C@]5(C)[C@@]4(F)[C@@H](O)C[C@]3(C)[C@]2(C(=O)CO)O1`, the activity, negative = cell killing is 5.68%.

With `NC[C@@H]1O[C@@H](O[C@H]2[C@@H](O)[C@H](O[C@@H]3[C@@H](O)[C@@H](N)C[C@H](N)[C@H]3O[C@H]3O[C@H](CN)[C@@H](O)[C@@H](O)[C@H]3N)O[C@H]2CO)[C@H](N)[C@@H](O)[C@@H]1O`, the activity, negative = cell killing is 4.28%.

Staying with this experiment, now noted: GBM patient neurospheres viability, ATP luminescence, 48 h; at 46 µM (top of the series); tumour line A.
In the case of `C[N+]1(C)[C@@H]2CC(OC(=O)[C@H](CO)c3ccccc3)C[C@H]1[C@H]1O[C@@H]12` (stereo partly drawn), the activity, negative = cell killing was -28.4%.

In the case of `Cc1cnc(C(=O)O)c[n+]1[O-]`, the activity, negative = cell killing is -14.3% and -47.1%.

`CCOC(=O)O[C@]1(C(=O)OCCl)CC[C@@H]2[C@H]3CCC4=CC(=O)C=C[C@]4(C)[C@@H]3[C@@H](O)C[C@@]21C`: the activity, negative = cell killing is -8.19%.

As for `N#C[C@H]1C[C@H]2C[C@@H]2N1C(=O)[C@@H](N)C12CC3CC(CC(O)(C3)C1)C2`, the activity, negative = cell killing was -21.1%.

For `CC1(C)O[C@H]2C[C@@H]3[C@H]4CCC5=CC(=O)C=C[C@]5(C)[C@@]4(F)[C@@H](O)C[C@]3(C)[C@]2(C(=O)CO)O1`, the activity, negative = cell killing is -11.2%.

As to `NC[C@@H]1O[C@@H](O[C@H]2[C@@H](O)[C@H](O[C@@H]3[C@@H](O)[C@@H](N)C[C@H](N)[C@H]3O[C@H]3O[C@H](CN)[C@@H](O)[C@@H](O)[C@H]3N)O[C@H]2CO)[C@H](N)[C@@H](O)[C@@H]1O`, the activity, negative = cell killing was -29.1%.

Still in this experiment, the particulars now being: GBM patient neurospheres viability, ATP luminescence, 48 h; at 46.1 µM (top of the series); tumour line C.
In the case of `CN1[C@@H]2CCC[C@@H]1CC(NC(=O)c1nn(C)c3ccccc13)C2` (stereo partly drawn), the activity, negative = cell killing was -11.6%.

For the compound `C[N+]1(C)[C@@H]2CC(OC(=O)[C@H](CO)c3ccccc3)C[C@H]1[C@H]1O[C@@H]12` (stereo partly drawn), the activity, negative = cell killing was -22.8%.

For the compound `Cc1cnc(C(=O)O)c[n+]1[O-]`, the activity, negative = cell killing is -29.9% and -17.2% and -16.5%.

For the compound `O=C(O)c1c(Cl)c(Cl)c(Cl)c(Cl)c1-c1c2cc(I)c(=O)c(I)c-2oc2c(I)c(O)c(I)cc12`, the activity, negative = cell killing is -28.5%.

Regarding `Cc1nnc(C(C)C)n1C1C[C@H]2CC[C@@H](C1)N2CC[C@H](NC(=O)C1CCC(F)(F)CC1)c1ccccc1` (stereo partly drawn), the activity, negative = cell killing was 5.31%.

As to `CCOC(=O)O[C@]1(C(=O)OCCl)CC[C@@H]2[C@H]3CCC4=CC(=O)C=C[C@]4(C)[C@@H]3[C@@H](O)C[C@@]21C`, the activity, negative = cell killing is 1.62%.

In the case of `CC(=O)O[C@]1(C(C)=O)CC[C@H]2[C@@H]3C=C(Cl)C4=CC(=O)[C@@H]5C[C@@H]5[C@]4(C)[C@H]3CC[C@@]21C`, the activity, negative = cell killing was 2.8%.

With `N#C[C@H]1C[C@H]2C[C@@H]2N1C(=O)[C@@H](N)C12CC3CC(CC(O)(C3)C1)C2`, the activity, negative = cell killing is 4.9%.

Turning to `CC1(C)O[C@H]2C[C@@H]3[C@H]4CCC5=CC(=O)C=C[C@]5(C)[C@@]4(F)[C@@H](O)C[C@]3(C)[C@]2(C(=O)CO)O1`, the activity, negative = cell killing was 3.17%.

Turning to `NC[C@@H]1O[C@@H](O[C@H]2[C@@H](O)[C@H](O[C@@H]3[C@@H](O)[C@@H](N)C[C@H](N)[C@H]3O[C@H]3O[C@H](CN)[C@@H](O)[C@@H](O)[C@H]3N)O[C@H]2CO)[C@H](N)[C@@H](O)[C@@H]1O`, the activity, negative = cell killing was 9.32%.

Staying with this experiment, now noted: GBM patient neurospheres viability, ATP luminescence, 48 h; tumour line A.
Take `CN1[C@@H]2CCC[C@@H]1CC(NC(=O)c1nn(C)c3ccccc13)C2` (stereo partly drawn): the Potency is 12.6 µM (active).

`CC(C)OC(=O)C(C)(C)Oc1ccc(C(=O)c2ccc(Cl)cc2)cc1`: the Potency was 11.2 µM (active).

For the compound `CN1C[C@H]2c3ccccc3Oc3ccc(Cl)cc3[C@@H]2C1`, the Potency was 10 µM (active).
